In the supplement of paper PMC5734697:

The compounds below were run on Caenorhabditis elegans (assay: growth (movement index) relative to DMSO control, secondary screen (log2 fold change); higher = more growth (less anthelmintic activity)). Conditions: 10 µM, 5 days, 20 °C, stage: L1 start.
Description: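 C. elegans growth assay: synchronised L1 larvae (~20 per well) in S-complete medium with HB101 E. coli were grown in 96-well plates with Pathogen Box compound at 10 µM (1% DMSO) for 5 days at 20 °C. Motility/growth was quantified by whole-plate movie imaging (INVAPP/Paragon movement index). The score is the log2 fold change of the median movement of 5 replicate wells (on different plates) relative to DMSO-only wells. The secondary screen retested the top 20 hits with the same library material (n = 5, 10 µM).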

Compared with `CC(C)n1ncc2c(C(=O)NCC(c3cccs3)N3CCOCC3)cc(-c3ccccc3)nc21` (stereo not drawn), `O=C(Nc1ccc(F)c(-c2nc3cc(-c4ccccc4)cnc3[nH]2)c1)N1CCCC1` is higher in “growth (log2)” value: -8.04 for the first, -4.01 for the second.

Compared with `O=C(Nc1ccc2c(c1)B(O)OC2)c1ccccc1C(F)(F)F`, `Cc1cc(C(=O)Nc2ccc(-c3ccccc3)cc2)no1` is higher in “growth (log2)” value: -7.62 for the first, -6.92 for the second.

Going from `COC(=O)C1=C(C)NC(C)=C(C(=O)OC(C)C)C1c1cccc2nonc12` (stereo not drawn) to `CCOC(=O)NC(=O)c1ccsc1NC(=O)c1nc2ccccc2s1`, the “growth (log2)” value rises from -1.42 to -1.05.

First: CC(C)n1nc(-c2cc3c(Cl)cccc3[nH]2)c2c(N)ncnc21
Second: Clc1ccc(-n2cc(COc3ccnc4ccccc34)nn2)cc1
The “growth (log2)” value of the first is higher: -1.13 for the first, -2.02 for the second.

Going from `Nc1ccc(C(=O)Nc2ccc(-c3nc4ccccc4o3)cc2)cc1` to `COC(=O)Nc1nc2cc(C(=O)c3ccccc3)ccc2[nH]1`, the “growth (log2)” value falls from -5.41 to -5.72.

Going from `CC(C)(C)CN1C(=O)C(c2ccccc2)(c2ccccc2)N=C1N` to `O=C(Nc1nc(-c2ccccn2)cs1)C1CC1c1ccccc1F` (stereo not drawn), the “growth (log2)” value rises from -5.87 to -0.836.

Compared with `O=C(c1ccco1)N(CCCn1ccnc1)c1nc2c(Cl)cccc2s1`, `O=C(Nc1cccnc1)c1c(O)c2cccc3c2n(c1=O)CC3` is lower in “growth (log2)” value: -3.66 for the first, -4.82 for the second.

Compared with `CC(=O)OCC1OC([S-])C(OC(C)=O)C(OC(C)=O)C1OC(C)=O.CCP(CC)CC.[Au+]` (stereo not drawn), `CC(C)C(C(=O)Nc1ccc(S(=O)(=O)N(C)C)cc1)c1ccc(Cl)cc1` (stereo not drawn) is higher in “growth (log2)” value: -7.16 for the first, -2.66 for the second.

First: CN1CCN(c2cc(-c3ccc(F)cc3)nc(-c3ccncc3)n2)CC1
Second: CCc1ccc([C@@H]2C[C@H](C(F)(F)F)n3ncc(C(=O)NCc4ccc(OC)cc4)c3N2)cc1
The “growth (log2)” value of the first is higher: -2.12 for the first, -3.6 for the second.
